Assay results published in PubChem BioAssay (NCATS).
Results filed as inconclusive are left out. Values without a mark were called inactive. The source made the active and inactive calls. Calls come from the whole dose curve; as a rule, active = well fitted inhibition curve with a large enough effect; inconclusive = small, poorly fitted or top-dose-only effect; inactive = no such curve, though single readings can be large or run the other way.

Assay: qHTS for Inhibitors of the Aldehyde Dehydrogenase Family (ALDH1A2, ALDH1A3, ALDH2, ALDH3A1) (AID 2061307); note: nearly all actives have a fitted effect of over 50% in size; for Potency: test system not described further here
Settings: ALDH inhibition qHTS; series mostly up to 50.3 µM; activity change, negative = inhibition: at the top concentration
% is set by controls: 0 for no effect and ±100 for the full control effect; potency is the fitted concentration of half-maximal effect.

Compound	Potency	activity change, negative = inhibition
O=c1cc(N2CCNCC2)nc2sc(-c3cccc(-c4ccsc4)c3)nn12	6.31 µM (active)	
O=C(Cn1c2ncccc2c(=O)n1-c1ccccc1)Nc1ccc(Cl)cc1C(F)(F)F		-28.2% [at 34.4 µM]
c1coc(-c2ccc3nncn3c2)c1	8.96 µM (active)	
O=C(NCCN1CCN(c2cccc(Cl)c2)CC1)Nc1ccccc1C(F)(F)F		-60.6% [at 34.4 µM]
O=C(N/N=C/c1ccc(Sc2ccccn2)o1)c1cccc(F)c1	15.9 µM (active)	
Oc1ccc(N2CCN(Cc3ccc(OCCCN4CCCCC4)cc3)CC2)cc1		-1.76%
N#Cc1ccc(C(=O)Nc2nnc(C3=COCCO3)o2)cc1		-19.6%
CCOc1ccc(-c2nc3scc(-c4ccc(OC)cc4)c3c(=O)[nH]2)cc1OC		-18.5% [at 34.4 µM]
N#Cc1cccc(NC(=O)c2cc3c(s2)-c2ccc(Cl)cc2SC3)c1		-43.4% [at 34.4 µM]
Cn1c(=O)n(C)c2cc(N3CCCC3)c(NC(=O)Nc3ccccc3)cc21		0% [at 34.4 µM]
N[C@H](Cc1cscn1)C(=O)Nc1cccc(-c2nn3c(=O)cc(N4CCNCC4)nc3s2)c1		-36%
CCN1CCC(N(CCc2ccccc2)Cc2ccccc2)CC1		3.29%
O=C1c2ccccc2-c2nnc(-c3ccccc3Cl)cc21		-13.3%
CCOC(=O)COc1ccc2c(c1)c(C(=O)c1ccccc1)c(C)n2-c1ccc(OC)cc1		3.44% [at 34.4 µM]
O=C(c1cnc(N2CCCCC2)c2ccccc12)N1CCN(c2ccccc2)CC1		2.15%
Cc1c2c(=O)n(-c3ccccc3)[nH]c2cc(=O)n1CCN1CCOCC1		11.6%
Nc1ccc(Cn2ccc3c4c(N)nc(N)nc4ccc32)cc1		91.5%
NCC(=O)Nc1cc(-c2nn3c(=O)cc(N4CCNCC4)nc3s2)ccn1		5.66%
CC(=O)c1cc2c(cc1NC(=O)c1cnn(-c3ccc(F)cc3F)c1)OCO2		-13.3% [at 34.4 µM]
O=C(N/N=C/c1ccc(Sc2cccc3cccnc23)o1)c1cccc(F)c1	7.12 µM (active)	

Compound	Potency	activity change, negative = inhibition
Cc1ccc(C)n1-c1ccccc1C(=O)O		-27.7%
O=C1CCc2ccc(NC(=O)c3ccn(-c4ccccc4F)n3)cc2N1		3.22%
O=C1C[C@](c2ccc(N3CCOCC3)cc2)(c2ccsc2)NC(=O)C1Sc1ccccc1Cl (stereo not given in full)		-27.4%
O=C1c2ccccc2-c2nnc(-c3ccncc3)cc21		-23.4%
Cc1sc(NC(=O)Cc2ccc3c(c2)OCO3)nc1-c1ccc2c(c1)CCN2C(=O)c1ccccc1OC(F)(F)F	3.16 µM (active)	
Cn1c(C(=O)Nc2cccc(Cl)c2)cc2c(=O)n(C)c3ccccc3c21		0% [at 34.4 µM]
Fc1ccc(Cn2cnc3ccccc32)cc1F	12.7 µM (active)	
Cc1ccc2c(c1)/C(=C\C(=O)c1cccs1)C(=O)N2		-10.2%
N#Cc1ccc(NC(=O)Cc2csc3nc(-c4ccccc4)cn23)cc1	18.2 µM (active)	
COc1ccc(-n2cc(-c3ccc4c(c3)OCO4)n(CC(=O)Nc3cccc(C)c3)c2=O)cc1		-5.8% [at 34.4 µM]
COc1ccc(-n2c(C)c(C(C)=O)c3cc(OC(=O)c4ccco4)ccc32)cc1		13.3% [at 34.4 µM]
CC(C)C(=O)OCc1ccc(-c2nn(Cc3ccccc3)c3ccccc23)o1		-39.8%
CCc1ccc(CSc2nccn2-c2ccccc2)cc1		-11.5%
CCOC(=O)Cc1ccc(NC(=O)n2ncc3cc(Cl)ccc32)cc1		-0.401%
CCOC(=O)c1c(C)n(-c2ccc(OC)cc2)c2ccc(O)cc12		15.1% [at 34.4 µM]
O=C(Nc1ccc(S(=O)(=O)N2CCOC(c3ccccc3)C2)cc1)c1ccc(CN2CCc3ccccc3C2)cc1 (stereo not given)		1.44%
Brc1ccc(CN2CCC(N(CCc3ccccc3)Cc3ccccc3)CC2)cc1		-13.6%
Cc1csc2c1c(=O)n(O)c(=O)n2Cc1ccccc1		-27.1%
CCN(CC)S(=O)(=O)c1ccc(NC(=O)c2ccc(CN3CCc4ccccc4C3)cc2)cc1		36.6%
CCc1cccc(CC)c1-n1c(C)c(C(=O)NC2CC2)cc(-c2nc(-c3ccc(Cl)cc3)cs2)c1=O		-11.7%
